From PubChem BioAssay (NCATS)
Results filed as inconclusive are left out. Active and inactive are the calls of the source. Calls come from the whole dose curve; as a rule, active = well fitted curve in the direction sought with a large enough effect; inconclusive = small, poorly fitted or top-dose-only effect, or another doubt; inactive = no such curve, though single readings can be large; an effect the other way counts as inactive or inconclusive.

How the values were obtained:
[1] = test system: Zika virus NS2B-NS3 protease (linked construct); experiment: Primary screen NINDS Rhodamine qHTS for Zika virus inhibitors (AID 1347160); note: nearly all actives have a fitted effect of over 55% in size; note: potency is the fitted concentration of half-maximal effect
Outline: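 Aprotinin served as in-plate control. Conditions: 25 nM linked NS2B-NS3, pH 8.0 Tris buffer, titrated compounds, 15 min preincubation and 15 min reaction with 1.5 microM Rhod110 substrate at room temperature.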

[2] = UWB1.289 Cancer Cell Toxicity qHTS against the NCATS CANVASS Library (AID 1347347); note: nearly all actives have a fitted effect of over 60% in size; note: potency is the fitted concentration of half-maximal effect
Outline: (§1)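 Quantitative HTS format: an 11-concentration series was applied to 1000 cells/well following a 4-hour attachment. Cultures ran 72 hours before ATP luminescence detection by CellTiter-Glo.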

[3] = Panc-1005 Cancer Cell Toxicity qHTS against the NCATS CANVASS Library (AID 1347349); note: nearly all actives have a fitted effect of over 60% in size; note: potency is the fitted concentration of half-maximal effect
Outline: as §1

[4] = SW1088 Cancer Cell Toxicity qHTS against the NCATS CANVASS Library (AID 1347350); note: nearly all actives have a fitted effect of over 75% in size; note: potency is the fitted concentration of half-maximal effect
Outline: as §1

[5] = U-118MG Cancer Cell Toxicity qHTS against the NCATS CANVASS Library (AID 1347351); note: potency is the fitted concentration of half-maximal effect
Outline: as §1

[6] = A2780 Cisplatin Sensitive Ovarian Cancer Cell Toxicity qHTS against the NCATS CANVASS Library (AID 1347353); note: nearly all actives have a fitted effect of over 60% in size; note: potency is the fitted concentration of half-maximal effect
Outline: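 750 cells/well, 4 h settle; 11-pt cpd titration; 72 h, 37 °C, 5% CO2; ATPLite 10 min RT; luminescence read.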

[7] = UWB1.289-WTBRCA1 Cancer Cell Toxicity qHTS against the NCATS CANVASS Library (AID 1347354); note: potency is the fitted concentration of half-maximal effect
Outline: (§2)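 1000 cells/well, 4 h pre-incubation 37 °C/5% CO2; 11-pnt titration; 72 h; CellTiter-Glo 15 min RT, luminescence.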

[8] = HEK-293 Cancer Cell Toxicity qHTS against the NCATS CANVASS Library (AID 1347355); note: nearly all actives have a fitted effect of over 65% in size; note: potency is the fitted concentration of half-maximal effect; for outcome: series mostly up to about 46 µM
Outline: as §2

[9] = test system: NAD(P)H diaphorase (Clostridium kluyveri); experiment: Diaphorse counterscreen qHTS: Assay Interference Panel against the NCATS CANVASS Library (AID 1347362); note: potency is the fitted concentration of half-maximal effect
Outline: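 Clostridium kluyveri diaphorase in PBS + 0.01% Tween-20 preincubated 15 min with compounds. Resazurin and NADH then added for 5 min at room temperature in the dark; resorufin fluorescence read (ex 525, em 598).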

[10] = KB-8-5-11 Cancer Cell Toxicity qHTS against the NCATS CANVASS Library (AID 1347364); note: nearly all actives have a fitted effect of over 75% in size; note: potency is the fitted concentration of half-maximal effect
Outline: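 CellTiter-Glo luminescence after 72 h exposure; 500 KB-8-5-11 cells/well, DMEM/10% FBS, 37C, 5% CO2; compounds in 11-pt qHTS. Follow-up confirmation included medium with 1uM tariquidar.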

[11] = SDT Cancer Cell Toxicity qHTS against the NCATS CANVASS Library (AID 1347365); note: nearly all actives have a fitted effect of over 60% in size; note: potency is the fitted concentration of half-maximal effect
Outline: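 Luminescent ATP read-out (CellTiterGlo) after 72 hr compound exposure of dog glioma SDT cells, 500 per well. Eleven-point titrations; bortezomib titration run alongside as control.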

[12] = biological target: Nuclear receptor subfamily 1 group I member 3 (Homo sapiens) (UniProt Q14994); experiment: qHTS for Constitutive Androstane Receptor (CAR) Antagonist screened against the NCATS CANVASS Library (AID 1347372); note: potency is the fitted concentration of half-maximal effect
Outline: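 Luminescence readout (ONE-Glo, 30 min RT) of CYP2B6-2.2kb reporter in HepG2-hCAR cells after 24hr, 37C treatment with compound against 50 nM CITCO; CellTiter-Fluor viability read beforehand.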

[13] = qHTS for Hypoxia signaling pathway (HIF-1) antagonists against the NCATS CANVASS Library (AID 1347374); note: nearly all actives have a fitted effect of over 60% in size; note: potency is the fitted concentration of half-maximal effect
Outline: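 Beta-lactamase reporter under HRE control in ME-180 cells; CoCl2 stimulus (60 uM solution as added), compounds 11-pt qHTS, 17 h 37C. CCF4 dye 2 h RT, 460/530 nm emission. CellTiter-Glo viability in same wells.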

[14] = DH5-alpha competent E. coli microbial cell viability qHTS against the NCATS CANVASS Library (AID 1347377); conditions: outcome: dose series up to 46.1 µM unless noted
Outline: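 Luminescent ATP read-out (BacTiter-Glo, 20 min RT) after overnight 37C culture of DH5-alpha E. coli with compounds; daunomycin control at 0.2 nM–9.2 uM final.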

[15] = qHTS for H2AX Agonists against the NCATS CANVASS Library (AID 1347378); note: potency is the fitted concentration of half-maximal effect
Outline: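 CHO-K1 cells were plated overnight at 37C, then exposed to compounds (concentration series, 0.76% DMSO final) for 3 hr at 37C. Lysates received Eu-cryptate anti-pH2AX (S139) and d2 anti-H2AX antibodies; after 24 hr at room temperature, TR-FRET 665/620 nm ratio was read.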

[16] = qHTS for Activators of p53 Stress Response Pathway screened against the NCATS CANVASS Library (AID 1347388)
Outline: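 p53RE-bla HCT-116 cells (4000/well) were pre-incubated for 5 h, then treated with compound (11 points) for 16 h at 37C. After 2 h with CCF4, the 460/530 nm ratio gave reporter activation; CellTiter-Glo measured viability.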

[17] = qHTS assay for small molecule disruptors of mitochondrial membrane potential screened against the NCATS CANVASS Library (AID 1347389); note: nearly all actives have a fitted effect of over 60% in size; note: potency is the fitted concentration of half-maximal effect
Outline: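 Red/green fluorescence ratio read-out: J-aggregates ex 540/em 590 nm, monomers ex 490/em 535 nm. HepG2, 1 hr compound treatment, then 30 min Mito-MPS dye at 37C. 11-pt qHTS concentration series.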

[18] = Secretion counterscreen for inhibitors of the SERCaMP assay screened against the NCATS CANVASS Library (AID 1347390);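 note: light from luciferase secreted into medium read as a measure of general secretion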; note: potency is the fitted concentration of half-maximal effect
Outline: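 SH-SY5Y cells expressing constitutively secreted GLuc, 1000 cells/well, attached 4 h at 37C, then exposed to compounds (0.001 - 77 uM, 11-pnt series) for 20 h. Coelenterazine added; luminescence read to flag secretory-pathway interferers.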

[19] = qHTS for activators of dead-cell proteases activity screened against the NCATS CANVASS Library (AID 1347392);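 note: luminescence from protease leaking out of membrane-damaged cells cleaving impermeant substrate; rising signal means more cytotoxicity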
Outline: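 HepG2, 2000 cells/well, 18 h attach; cpd 11-pt, 5 h 37C 5% CO2; CytoTox-Glo (AAF-aminoluciferin) 15 min RT; luminescence read.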

[20] = qHTS for inhibitors of Wild type Zika virus screened against the NCATS CANVASS Library (AID 1347396);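 note: ATP luminescence of surviving cells so rescue from viral cell killing; series mostly up to about 46 µM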
Outline: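 Vero 766 cells, 1000/well, o/n attach; cpds pin-transferred (11-pt qHTS); WT Zika added; 72 h, 37C, 5% CO2; CellTiter Glo lumi. Uninfected + vehicle = 100% inhibition.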

Measured: Potency

Nuclear receptor subfamily 1 group I member 3 (Homo sapiens), sequence (Q14994 whole entry, looked up): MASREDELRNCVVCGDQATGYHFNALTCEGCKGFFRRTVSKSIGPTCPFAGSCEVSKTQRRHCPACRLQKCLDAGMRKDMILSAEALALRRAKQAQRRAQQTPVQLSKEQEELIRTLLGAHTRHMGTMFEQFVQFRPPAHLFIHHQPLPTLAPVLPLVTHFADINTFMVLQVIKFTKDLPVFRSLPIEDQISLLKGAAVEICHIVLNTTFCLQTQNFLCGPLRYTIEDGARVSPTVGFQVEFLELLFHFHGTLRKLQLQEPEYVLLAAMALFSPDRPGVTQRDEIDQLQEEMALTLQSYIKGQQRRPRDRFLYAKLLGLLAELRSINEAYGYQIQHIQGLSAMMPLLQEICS

C=C[C@]1(C)CC[C@@H]([C@H](C)C(=O)/C=C/C(C)C)O1
inactive: all assays above

CCCCCCCCC[C@@H]1C[C@@H]2CC[C@H]3[C@@H](C(=O)OCCCCN=C(N)N)[C@@H](C)N=C(N1)N23
active: [2] 10.3 µM | [3] 14.7 µM | [4] 13.1 µM | [5] 11.6 µM | [8] 11.5 µM | [11] 2.58 µM
inactive: [1] | [9] | [16] | [17] | [18] | [19] | [20]

CO[C@@H]1[C@H](O)[C@@H](C)O[C@@H](OC[C@@H]2C(C)OC(=O)/C=C/[C@H](C)C(O[C@@H]3O[C@H](C)CC4(OC(=O)O[C@@H]4C)C3O)[C@@H](C)CC(C)C(=O)CC[C@H]3OC23)[C@@H]1OC (stereo partly specified)
active: [1] 49.3 µM
inactive: all other assays above

CN1CC[C@]2(c3cccc4c3N[C@@H]3N(C)CC[C@]43[C@@]34CCN(C)[C@@H]3Nc3c([C@]56CCN(C)[C@H]5Nc5ccccc56)cccc34)c3ccccc3N[C@H]12
active: [2] 4.72 µM | [3] 6.68 µM | [4] 18.8 µM | [5] 6.68 µM | [6] 9.35 µM | [7] 10.6 µM | [8] 2.96 µM | [10] 9.35 µM | [11] 1.32 µM | [12] 26.3 µM | [15] 13.7 µM
inactive: [1] | [9] | [17]

C=C1C[C@@]23C=CC(=O)[C@@](C)(CCC(=O)Nc4c(OC5O[C@H](CO)[C@@H](O)[C@H](O)[C@H]5O)ccc(C(=O)O)c4O)C2C[C@@H]1CC3 (stereo partly specified)
active: [1] 39.2 µM
not listed: [14]
inactive: all other assays above

C/C=C/C(=O)[C@@H](C)C1=CC(=O)C2=C(O[C@@]34CC[C@H](O)C(C)(C)[C@@H]3CC[C@H](C)[C@@]4(C)C2)C1=O
active: [1] 49.3 µM | [2] 21.1 µM | [3] 4.21 µM | [4] 7.49 µM | [6] 1.66 µM | [8] 2.96 µM | [9] 8.61 µM | [10] 14.8 µM | [11] 2.96 µM | [12] 20.9 µM | [13] 2.11 µM | [15] 15.4 µM | [17] 16.6 µM | [18] 17.2 µM
inactive: [14]
